Assay outcomes: PubChem, National Center for Advancing Translational Sciences (NCATS)
The list is not random: actives were taken first. Their share in the collection is about 1.2%.
gsp antag: gsp mutant antagonism; gsp-mutant cells, cAMP HTRF, 30 min; Potency, µM (highest dose often 76.9 µM), for the others: top-dose activity change, negative = inhibition, hits mostly inhibitors; 0.4% of 340,000 active; AID 624288; calls by dose curve; cell line not stated here;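 also: intracellular cAMP measured with PDE inhibitor Ro 20-1724 present during compound exposure; potency is read from the fitted curve at half-maximal effect; % is scaled to controls: 0 for no effect and ±100 for the full control effect; nearly all actives have a fitted effect of over 65% in size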
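G418-selected cells were plated in DMEM/10% FBS for 16-24 h at 37C, then treated with compounds plus the PDE inhibitor […] (300 uM solution added) for 30 min at 37C. Intracellular cAMP was measured by HTRF after 30 min lysis at room temperature.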
gsp ag: gsp mutant agonism | AID 624287 | 0.13% of 340,000 active | Potency, µM (top dose mostly 76.9 µM), inactives show at the top dose activation (cAMP increase), usual class: activators | gsp mutant cells, cAMP HTRF, 30 min; active = well fitted activation curve with a large enough effect; inconclusive = small, poorly fitted or top-dose-only effect, or another doubt; inactive = no such curve, though single readings can be large or run the other way; cell line not stated here;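 also: phosphodiesterase inhibitor Ro 20-1724 added with compounds to block cAMP breakdown; potency is read from the fitted curve at half-maximal effect; nearly all actives have a fitted effect of over 60% in size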
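Cells in DMEM/10% FBS with G418 were pretreated with compounds in DMSO plus […] (300 uM stock) for 30 min at 37C. cAMP was measured by HTRF (cAMP-d2 plus anti-cAMP antibody-K) after 30 min at room temperature.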
RXFP1 agonist: activates the human relaxin receptor RXFP1; HEK293T-RXFP1 cAMP TR-FRET, 30 min; response scale: percent of porcine relaxin response, buffer zero; 0.3% of 370,000 active; Potency, µM (series often up to 57.5 µM), inactives show top-dose activation, usual class: activators; Q9HBX9; active = well fitted activation curve with a large enough effect; inconclusive = small, poorly fitted or top-dose-only effect; also: potency is read from the fitted curve at half-maximal effect; % is scaled to controls: 0 for no effect and ±100 for the full control effect; nearly all actives have a fitted effect of over 60% in size
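Agonist response is measured as cAMP accumulation in an RXFP1-transfected HEK293T line under PDE4 inhibition. Values are scaled between buffer-only and 29 nM porcine relaxin, and EC50s come from standard Hill equation fits.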
pAkt inh: Akt phosphorylation inhibition; activity change, % for hits at 50 µM; 0.32% of 360,000 active; AID 651550; Neuro2A IGF-stimulated pAkt S473 HTRF, 20 min; stronger effect = lower value; in the data active = activity change below about -80%; inconclusive = mostly about -51% to -80%; also: % is scaled to controls: 0 for no effect and ±100 for the full control effect
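Single-point screen (50 µM final compound) in Neuro2A cells stimulated 20 min with 6 nM IGF at 37 deg C. After lysis, Ser473-phosphorylated Akt read by HTRF (ex 330 nm, em 615/665 nm) as the 665/615 ratio.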
RXFP1 antagonist: blocks the human relaxin receptor RXFP1; AID 1259400; HEK293-RXFP1, relaxin-stimulated cAMP HTRF, 30 min; stronger effect = lower value; Q9HBX9; 0.59% of 350,000 active; activity change, negative = inhibition, % at 57.5 µM;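 active = activity change of -60% or lower, but not beyond a set lower limit; inconclusive = change between -60% and -40%, or beyond the set limit; inactive = change above -40%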; also: % is scaled to controls: 0 for no effect and ±100 for the full control effect
An asterisk follows results filed as active; i = inactive; ? = inconclusive; · = not tested or not shown; [ ] = remark or other dose.

SMILES | gsp antag | gsp ag | RXFP1 agonist | pAkt inh | RXFP1 antagonist
O=C(COC(=O)C1CCCC1)Nc1cccc(Cl)c1Cl | 5.5% | 37.1% | · | i | -74.4*
O=C(CCCn1c(=S)[nH]c2cc3c(cc2c1=O)OCO3)NCc1cccc(Cl)c1 | -2.6% | 10.8% | ? | · | -102.8*
COC(=O)c1sc(N2C(=O)C(O)=C(C(=O)c3ccc(C)o3)C2c2cccs2)nc1C (centres undefined) | -33.1% | ? | 12.6µM* | i | -20.5
O=C(COc1ccc(Br)cc1Br)NC(=S)N1CCCc2ccccc21 | -3.4% | -35.3% | -0.1% | -92.1%* | -13.0
CN(C)c1ccc(C(CNC(=O)COc2ccc(Cl)cc2)N2CCCC2)cc1 (centres undefined) | 2.7% | -1.3% | 0.4% | · | -64.0*
Cc1cc(C)cc(NC(=O)C2CCCN(C(=O)c3cnn(-c4ccccc4)c3-n3cccc3)C2)c1 (centres undefined) | · | · | 0.0% | · | ·
COc1ccc(CNc2oc(/C=C/c3cc(OC)c(OC)c(OC)c3)nc2C#N)cc1 | · | · | 17.3% | · | 0.9
COc1ccc(N2CCN(C3(c4ccccc4)C(=O)c4ccccc4C3=O)CC2)cc1 | · | · | 2.3% | · | 2.5
CCCCCN(C(=O)COC(=O)COc1c(C)cc(C)cc1C)c1c(N)n(CCCC)c(=O)[nH]c1=O | -8.0% | -2.4%[15.4 µM] | 0.2% | i | -68.9*
CCOC(=O)CSC1=NC(=O)/C(=C\c2ccc(Cl)cc2)S1 | 31.6µM* | 16.7% | -1.1% | i | -16.2
CCOC(=O)c1cnc2ccc(OCC)cc2c1NCc1ccccc1OC | 31.6µM* | 0.5%[15.4 µM] | -1.5% | i | -35.1
CCCN(CCC)C(=O)CSc1nc2c(sc(=S)n2-c2ccc(OCC)cc2)c(=O)[nH]1 | 14.1µM* | 8.9%[15.4 µM] | 1.4% | i | -24.0
O=C(c1ccc2c(=O)n(C3CCCC3)c(=S)[nH]c2c1)N1CCCCCC1 | 31.6µM* | -9.2%[15.4 µM] | -0.6% | i | -62.6*
COc1c(OC(C)=O)ccc(/C=C/c2ccc3cccc(OC)c3n2)c1[N+](=O)[O-] | -28.9% | 1.2% | -2.9% | i | -11.6
COc1ccccc1OCc1ccc(C(=O)N2CCN3CCCC3C2)cc1 (centres undefined) | 3.4% | -23.1% | 0.4% | -105.1%* | 1.7
N#CC(C#N)=C1C=C2C=C(N3CCCCC3)CCC2CC1 (centres undefined) | 39.8µM* | 37.1% | 1.3% | i | -10.7
CCCc1ccc2oc(C(=O)NCCN3CCCC(O)C3)c(C)c2c1 (centres undefined) | -12.5% | 6.3% | 0.3% | i | -10.7
O=C(CSc1nnc(CNC(=O)c2ccco2)o1)Nc1ccc(F)cc1 | 12.9% | ? | -0.2% | i | -4.0
COc1cc(C)nc(OCCNC(=O)COc2ccc(Cl)cc2C)n1 | -1.2% | ? | 1.0% | -108.6%* | 3.8
Cn1c(-c2ccc([N+](=O)[O-])cc2)nc2ccccc21 | 13.3% | 2.24µM* | ? | i | 11.9
COC(=O)C1=C(C)N=C2SC(C#N)=C(N)N2C1c1cccc(OC)c1 (centres undefined) | -5.5% | -35.6% | 2.4% | -114.7%* | 4.6
COc1ccc(CN(C)CC(O)COc2ccc(-c3ccccc3)cc2)cc1OC (centres undefined) | 4.6% | 13.4% | -2.5% | i | -66.1*
CN(C)c1ccc(C(CNC(=O)COc2ccc(Cl)cc2)N2CCOCC2)cc1 (centres undefined) | · | · | 8.1% | · | -8.7
CCOc1ccc(-n2ccnc(SCC(=O)Nc3ccc(OC)cc3OC)c2=O)cc1 | -2.6% | -2.1% | 2.0% | i | -8.7
COc1cc(NS(=O)(=O)c2ccc(N)cc2)nc(C)n1 | · | · | · | · | -10.0
O=C(Nc1ccc(Cc2ccncc2)cc1)C1CCC(N2C(=O)C3C4C=CC(C5CC45)C3C2=O)CC1 (centres undefined) | 7.94µM* | ? | -1.5% | i | -16.1
Cc1ccc(C)n1-c1c(C(=O)NCCCN2CCN(c3ccc(F)cc3)CC2)sc2ncccc12 | · | · | 1.8% | · | -14.9
Cc1cccc(S(=O)(=O)C(C#N)c2nc3ccccc3nc2N2CC(C)OC(C)C2)c1 (centres undefined) | -37.0% | -33.4% | 4.3% | i | -5.3
COc1ccc(OC)c(NC(=O)c2nc(S(=O)(=O)Cc3ccc(F)cc3)ncc2Cl)c1 | · | · | 5.5% | · | -107.2*
